Assay results: ChEMBL document CHEMBL1157539, “Thousands of chemical starting points for antimalarial lead identification” (Nature, 2010)

tested on: HepG2; assay: GSK_TCMDC: Percent inhibition of human HepG2 cell line. Test compounds present at 10uM.; format: functional

SMILES | Inhibition [%]
CCCNC(=O)C1CCN(C(c2ccccc2)c2ccc(Cl)c(Cl)c2)CC1 (stereo not given) | 15
CCOc1cc(C(=O)NC2CCN(Cc3ccccc3)CC2)ccc1-c1nc2cc(Cl)ccc2[nH]1 | 10
c1ccc(CNc2nc(NCCc3c[nH]cn3)nc(NCc3cccc4ccccc34)n2)cc1 | 9
O=C(Cc1ccc(Cl)cc1)Nc1cc(Cl)ccc1Cn1cnc(N2CCNCC2)cc1=O.O=C(O)C(F)(F)F | 9
COc1ccc2nccc([C@@H](O)CN3CCC(NCc4cn5cc(F)ccc5n4)CC3)c2c1.O=C(O)C(=O)O | 19
CCNC(=O)Nc1ccc(N(C)c2ccnc(Nc3ccc(CS(C)(=O)=O)cc3)n2)cc1.Cl | 0
O=C(c1cc2c(s1)-c1cccc(Cl)c1SC2)N1CCN(c2ccncc2)CC1 | 45
O=C(C=Cc1ccc(Cl)c(Cl)c1)NCCCCCN1CCC(CCCNS(=O)(=O)c2cccc(C(F)(F)F)c2)CC1 | 99
O=C(Nc1ccc(Br)cc1)N(CCN1CCOCC1)CC(O)COCc1ccc(Cl)c(Cl)c1.O=C(O)C(F)(F)F (stereo not given) | 16
Cc1cc(Br)cnc1CCCCNC1=NC(=O)CN1C | 63
c1cncc(CN2CCN(Cc3ccc(-c4ccc(-c5nc6ccccc6[nH]5)s4)cc3)CC2)c1 | 32
CCN(CC)CCN(Cc1ccc(-c2ccc(C(F)(F)F)cc2)cc1)C(=O)Cn1c(CCc2cccc(F)c2F)nc(=O)c2ccc(C(F)(F)F)cc21.O=C(O)C(O)C(O)C(=O)O | 19
COc1cccc(C(=O)Nc2ccc(Nc3nc(C)cc(N(C)C)n3)cc2)c1OC | 0
CS(=O)(=O)c1ccc(CNCc2ccc(-c3ccc(-c4nc5cc(C(F)(F)F)ccc5[nH]4)s3)cc2)cc1.O=C(O)C(F)(F)F | 49
CCC(CC)N1CCN(CC(=O)Nc2ccc([N+](=O)[O-])cc2C(=O)Nc2cccc(OC)c2)CC1 | 35
Br.CC(=O)Nc1nc(C)c(-c2csc(Nc3ccc(Cl)cc3)n2)s1 | 14
COc1ccc(C2C(C(=O)Nc3ccc(C)c(F)c3)c3cc(OC)c(OC)cc3C(=O)N2C)cc1 (stereo not given) | 6
CCOC(=O)c1cn(CC)c2cc(N3CCCCC3)c(F)cc2c1=O | 0
CC(CN1CCN(C)CC1)C(=O)Nc1ccc(-c2cccc(-c3nc4ccccc4[nH]3)c2)cc1 (stereo not given) | 4
CCN(CC)CCCN(CCCN(CC)CC)c1cc(C)nc(Nc2ccc(Cl)cc2)n1.O=C(O)C(=O)O | 11

SMILES | Inhibition [%]
CN1CCN(c2ccc(Nc3ncc([N+](=O)[O-])c(Nc4ccccc4O)n3)cc2)CC1.O=C(O)C(F)(F)F | 98
CCNc1cc(C(=O)N[C@@H](Cc2ccccc2)[C@H](O)CNC(C)(C)Cc2cccc(OC)c2)cc(N2CCCC2=O)c1.O=CO | 7
Oc1c(C=Nn2cnnc2)sc2ccccc12 | 0
CCCCNC(=O)c1[nH]c2c(NC(=O)COc3ccccc3)cccc2c1-c1cccc(NC(=O)C(N)CO)c1 (stereo not given) | 11
COc1ccc(Cc2nc(/N=C(\N)Nc3ccccc3)ccc2OC)cc1 | 40
O=C(O)C(F)(F)F.O=S(=O)(NCCN1CCCC1)c1cccc(-c2cccc(CNCCc3cccs3)c2)c1 | 30
COc1ccc2ncc(Cl)c(CCN3C[C@H](CNCc4ccc5c(n4)NC(=O)CS5)[C@H](O)C3)c2n1.Cl | 2
N#Cc1cccc(C(=O)NC2CCN(c3ccnc(Nc4ccc(F)cc4)n3)C2)c1 (stereo not given) | 4
C=CCN1CCC(N(Cc2cccc(Oc3ccccc3)c2)C(=O)C(c2ccccc2)c2ccccc2)CC1 | 7
COc1ccc(N2C(=O)c3c(c4ccccc4n3C)C2c2ccccc2O)cc1 (stereo not given) | 32
O=C(O)C(F)(F)F.OCCN1CCN(Cc2ccc(-c3ccc(-c4nc5ccccc5[nH]4)cc3)cc2)CC1 | 6
CN(C)CCOc1cc(NC(=O)Nc2ccc(Oc3ccccc3)cc2)ccc1I.Cl | 13
CCCOc1cc(Cc2cnc(N)nc2N)cc(OC)c1OC | 21
CCC1CN(CCCn2c3ccccc3c3ccccc32)C(CC)CN1.Cl (stereo not given) | 69
Cl.O=C(/C=C/c1ccc(F)cc1)NC1CCC(CCN2CCc3ccc(-n4cccn4)cc3CC2)CC1 (stereo not given) | 23
Br.CC1(C)N=C(N)N=C(N)N1OCc1cccc2c1ccc1ccccc12 | 63
CC(C)CNC(=O)c1cncc(-c2ccc(CNC3Cc4ccccc4C3)cc2)c1.O=C(O)C(F)(F)F | 5
COc1cc2cc(-c3nc4ccccc4[nH]3)c(N)nc2cc1OC.Cl | 91
O=C(NCCc1ccc(Cl)c(Cl)c1)[C@@H]1CCCN1C(=O)c1ccc(O)c(-c2ccc(Cl)c(Cl)c2)c1 | 0
O=C(O)C(F)(F)F.Oc1ccc(CCNc2nc(NCc3ccccc3-c3ccc(C(F)(F)F)cc3)nc(N3CCCNCC3)n2)cc1 | 12
